Bioassay records deposited in PubChem BioAssay by National Center for Advancing Translational Sciences (NCATS).
JMJD2A Tudor inh: JMJD2A Tudor domain (human) inhibition | O75164 | AlphaScreen JMJD2A-Tudor / H3K4me3 peptide binding | Potency, µM (titrated, usually from 114 µM), for the others: top-dose activity change, negative = inhibition, most hits filed as inhibitors | actives 4.4% (n = 390,000); further: on the % scale 0 is the no-effect control and ±100 the full control effect; nearly all actives have a fitted effect of over 50% in size
G9a block: G9a (human) methyltransferase inhibition; actives 8.8% (n = 350,000); Potency, µM (titrated, usually from 102 µM), for inactives: top-dose activity, negative = inhibition, hits mostly inhibitors; G9a H3K9 monomethylation, AlphaScreen, 2 h; Q96KQ7; further: on the % scale 0 is the no-effect control and ±100 the full control effect; nearly all actives have a fitted effect of over 75% in size
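Compounds were preincubated with 20 nM G9a for 15 min, after which biotinylated H3K9 peptide (500 nM) and SAM (20 uM) started a 2 h room-temperature reaction. Monomethylated product was quantified by antibody-based AlphaScreen chemiluminescence.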
HP1b binding inh: HP1-beta chromodomain-methylated histone interaction inhibition | Potency, µM (series often up to 114 µM), inactives show at the highest dose activity change, negative = inhibition, most hits filed as inhibitors | actives 0.56% (n = 390,000) | P83916 | AlphaScreen HP1-beta / biotin-H3K9me3 peptide binding; further: nearly all actives have a fitted effect of over 70% in size
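Compound inhibition of the preformed complex between 50 nM HP1-beta and 50 nM biotinylated H3K9me3 peptide was read by AlphaScreen. Buffer was PBS pH 7.4 with 0.01% Tween-20. Incubations ran 30 min at room temperature, with 10 ug/mL donor/acceptor beads.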
L3MBTL1 inh: L3MBTL1 (human) inhibition; Q9Y468; AlphaScreen L3MBTL1–H3K9me1 peptide binding; Potency, µM (top dose mostly 57.1 µM), for inactives: top-dose activity, negative = inhibition, most hits filed as inhibitors; actives 0.66% (n = 230,000); AID 485360; further: on the % scale 0 is the no-effect control and ±100 the full control effect; nearly all actives have a fitted effect of over 60% in size
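Read-out is AlphaScreen signal from streptavidin donor and nickel chelate acceptor beads (10 ug/mL final each) bridging L3MBTL1 (50 nM) and biotinylated K9-monomethylated H3(1-15) peptide (75 nM), after 30 min compound exposure at room temperature.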
BAZ2B block: BAZ2B (human) inhibition. Q9UIF8. Potency, µM (series often up to 114 µM), for inactives: at the top dose activity change, negative = inhibition, actives largely listed as inhibitors. AlphaScreen BAZ2B-H3K14Ac peptide displacement. actives 4.4% (n = 360,000). AID 504333; further: on the % scale 0 is the no-effect control and ±100 the full control effect; nearly all actives have a fitted effect of over 60% in size
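AlphaScreen displacement: compounds (up to 110uM) incubated 30 min at room temperature with a preformed 50 nM BAZ2B/50 nM biotinylated H3K14Ac peptide complex in PBS pH 7.4 with Tween-20. Donor and acceptor beads at 10 ug/mL final added, 20 min light-protected before reading.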
GLS inhibitor: glutaminase GLS (human) inhibition. GLS enzymatic activity, qHTS titration. O94925. AID 624170. Potency, µM (series often up to 45.5 µM), without a hit: at the highest dose activity change, negative = inhibition, most hits filed as inhibitors. actives 0.21% (n = 410,000); further: on the % scale 0 is the no-effect control and ±100 the full control effect
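Coupled fluorescence readout: glutamate oxidase/HRP/Amplex Red detect glutamate formed by hKGA from L-glutamine (1 mM solution added). Buffer 45 mM KH2PO4 pH 8.2, 0.02% Tween-20; reads at t0 and 30 min RT.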
An asterisk follows results filed as active; ? = inconclusive; / = no result given; ! = not active in a repeat; [ ] = another dose, or the depositor's remark. Compounds with a hit are over-represented: about 10% of the library has one in this group of screens. The call rests on the fitted dose curve; in most records, active means well fitted curve in the direction sought with a large enough effect; inconclusive means small, poorly fitted or top-dose-only effect, or another doubt; inactive means no such curve, though single readings can be large; an effect the other way counts as inactive or inconclusive. Potency means the concentration at half of the fitted maximal effect.

SMILES	JMJD2A Tudor inh	G9a block	HP1b binding inh	L3MBTL1 inh	BAZ2B block	GLS inhibitor
COc1cc(NCCC(=O)c2cccs2)c(OC)cc1Cl	40µM*	7.9µM*	56µM*	?	40µM*	-15%
COc1ccccc1NC(=O)c1ccc(N2CC3CC(C2)c2cccc(=O)n2C3)c(NC(=O)c2ccncc2)c1 (stereo not given)	-12%	16µM*	30%	/	-14%[57.1 µM]	14%
CC1=CN2C(=N)/C(=C/c3ccc(Sc4ccc(C)cc4)o3)C(=O)N=C2S1	-23%	25µM*	28µM*	?	22µM*	-1%
O=C(NCCN1C(=O)S/C(=C\c2cccnc2)C1=O)c1ccc([N+](=O)[O-])s1	-15%	14µM*	19%	-3%	13%	0%
CCN(C(=O)Cn1nc2c3cc(F)ccc3n(Cc3cccc(C)c3)cc-2c1=O)c1cccc(C)c1	-11%	-34%[59 µM]	24%	/	-18%	9%
CC1CCCCN1S(=O)(=O)c1cc2c(=O)nc3ccccn3c2cc1Cl (stereo not given)	-6%	2%[59 µM]	45%	/	3%	-3%
CCC(=O)NCC(=O)OCC(=O)c1ccccc1	?	-15%[59 µM]	?	2%	-3%	25µM*
Cn1c(Oc2ccc(Cl)cc2)c(C=O)c2ccccc21	6%	58%	59%	24%	43%	9%
N#Cc1ccccc1OCCOCCNC1CCCC1	?	10µM*	-28%	9%	?	0%
CCOC(=O)c1ncccc1NC(=O)CC(=O)Nc1cccnc1C(=O)OCC	13µM*	/	20%	/	/	10%
CCOc1cc(NC(=O)c2ccccn2)c(OCC)cc1NC(=O)CC(C)C	20µM*	11%[59 µM]	-10%	5%	7%	26%
COc1ccc(Cn2ccnc2SCC(=O)Nc2ccccc2OC)cc1	?	45µM*	-9%	/	?	-1%
O=C(CN1CCCCCC1)Nc1ccccc1Cl	3%	-2%	59%	4%	-3%	4%
CN1C(=O)c2oc3ccccc3c(=O)c2C1c1cccnc1 (stereo not given)	-19%	/	22%	/	/	-17%
Cc1nn(C(=O)c2ccc(Br)cc2)c(C)c1S(=O)(=O)N1CCOCC1	?	?	24%[57 µM]	/	0%	18%
N#C/C(=C\c1ccc(Cl)cc1Cl)c1nc(-c2cccc(Cl)c2)cs1	-14%	-28%[59 µM]	27%	/	1%	-2%
Cc1ccc(NC(=O)CSc2nncn3c2cc2sccc23)cc1F	-29%	-5%[59 µM]	-3%	/	?	-11%
Cc1cccc(C)c1OCCCN1CCCC1	2.5µM*	10µM*	?	/	50µM*	-3%
CCN(CCO)Cc1csc2cc(C)ccc12	5%	?	45%	-4%	0%	-11%
Cc1sc2ncn(CC(=O)N3CCN(c4ccccc4F)CC3)c(=O)c2c1S(=O)(=O)N1CCC(C)CC1	-13%	-19%[59 µM]	30%	/	-2%	-7%
COc1ccc(NS(=O)(=O)c2ccc3oc(SC)nc3c2)cc1	-8%	40µM*	?	/	-1%	18%
CC1=CC(c2ccc(Cl)cc2)n2nc(NC(=O)c3ccccc3)nc2N1 (stereo not given)	-30%	14µM*	54%	/	56µM*	-18%
Cc1ccc2nc(SCC(=O)NNC(=O)c3ccccc3)[nH]c2c1	-20%	25µM*	34%	5%	8%	7%
CCOC(=O)c1c(-c2ccccc2)oc2ccc(NS(=O)(=O)c3ccc(C)cc3)cc12	-16%	-42%[59 µM]	30%	/	-4%	-4%
CCc1nnc(NC(=O)c2nc(SCc3ccc(F)cc3)ncc2Cl)s1	-14%	?	28%	/	-22%	10%
SMILES	JMJD2A Tudor inh	G9a block	HP1b binding inh	L3MBTL1 inh	BAZ2B block	GLS inhibitor
CCC(=O)N1CCc2cc(S(=O)(=O)CCC(=O)Nc3ccc(OC(F)(F)F)cc3)ccc21	-13%	?	29%	/	/	2%
CN1Cc2c(N)cccc2C(c2ccccc2)C1 (stereo not given)	-21%	14µM*!	41%	-8%	0%	11%
NC(=O)NS(=O)(=O)Oc1ccccc1	89µM*	/	13%	15%	-9%	18%
C/C(=N\NC(=O)c1ccccc1Cl)c1ccccn1	56µM*	17%	30%	/	32µM*	1%
CNC(=O)C(=O)Nc1cc2c3c(c1)C(C)C(=O)N3CCC2 (stereo not given)	-2%	1.4µM*	30%	/	-23%	-2%
O=C(Nc1cccc(C(F)(F)F)c1)N1CCC(CN2CCCCCC2)CC1	-15%	?	25%	/	-1%	-25%
COc1ccc(CNCCSc2nnnn2-c2ccccc2)c(OC)c1	-18%	-2%[59 µM]	11%	/	-14%	-6%
Cc1ccc(OCCC(=O)NNC(=O)c2nn(C)c(=O)c3ccccc23)cc1	-7%	-2%[12.7 µM]	25%	0%	3%	10%
COc1cc(/C=C2\SC(=O)N(CCN)C2=O)ccc1OS(=O)(=O)c1cc(C)ccc1C	28µM*	28µM*	?	/	?	?
Cn1c(=O)c(=O)n(C)c2cc(NS(=O)(=O)c3ccc(Br)cc3)c(Cl)cc21	-14%	3%[59 µM]	15%	/	-12%	22%
CCOc1cc(-c2sc(Nc3ccccc3)n[n+]2C)ccc1OC	-11%	45µM*	52%	-5%	?	-4%
COc1ccc(-n2nc3cc(C)c(NC(=O)c4ccc(-c5ccc(Cl)cc5)o4)cc3n2)cc1	-17%	10%[59 µM]	14%	/	4%	-7%
COc1ccc(NC(=O)Cc2ccc(C)cc2)cc1S(=O)(=O)N1CCCCC1	-13%	-5%[12.7 µM]	31%	-1%	10%	-4%
COc1ccccc1NC(=O)CN1CCN(CC(=O)Nc2ccc3c(c2)OCO3)CC1	-20%	-18%[12.7 µM]	21%	/	10%	1%
Cc1ccc(CSC2=Nc3ccccc3C3=NC(CCC(=O)N4CCN(c5ccccc5)CC4)C(=O)N23)cc1 (stereo not given)	-30%	18µM*	7%	/	-30%	-4%
COc1cccc(C(=O)NC(=S)Nc2ccc(N(C)C)cc2)c1	25µM*	10µM*	?	?	10µM*	42%
COC(=O)CCCC1=CC2=C(c3ccccc3)C(=O)C(C)(OC(=O)C3CCCC3)C(=O)C2=CN1Cc1ccc(OC)cc1 (stereo not given)	50µM*	?	?	/	?	-2%
O=C(CCN1C(=O)c2ccc([N+](=O)[O-])cc2C1=O)Nc1ccc(O)cc1C(=O)O	-18%	50µM*	1%	/	7%	-21%
COc1cc(NC(=O)N2CCC(CN3CCCCCC3)CC2)cc(OC)c1OC	-21%	-43%[59 µM]	17%	/	-3%	1%
Cc1ccc2c(c1)-c1onc(C(=O)N(C)c3ccc(F)cc3)c1CO2	-13%	9%[59 µM]	28%	/	2%	3%
CCn1c(=O)c2c(n3c(=S)[nH]nc13)-c1ccccc1CC21CCCCC1	18µM*	1.6µM*	-14%	/	-34%	-12%
